Bioassay records deposited in PubChem by National Center for Advancing Translational Sciences (NCATS).
This is a sample that favours compounds with a hit; in the whole collection about 8.8% have one here.
HPGD inh – blocks human HPGD enzyme activity. P15428. purified HPGD, NADH fluorescence kinetic, PGE2 substrate. Potency, µM, for inactives: at the top dose activity change, negative = inhibition, actives largely listed as inhibitors. 150,000 tested, 4.3% active; active = well fitted inhibition curve with a large enough effect, not every such curve was filed as active; inconclusive = small, poorly fitted or top-dose-only effect, or another doubt; inactive = no such curve, though single readings can be large or run the other way; also: % is scaled to controls: 0 for no effect and ±100 for the full control effect
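20 nM HPGD preincubated 15 min at room temperature with compound in 50 mM Tris-HCl pH 8, 0.01% Tween 20. Started with 1 mM NAD+ and 30 uM prostaglandin E2; NADH fluorescence (360/450 nm) read 5 times over 30-s intervals, last minus first.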
HTT aggregate – inhibitors of mutant huntingtin aggregate formation in PC12 cells; PC12 HttQ103-GFP aggregates, Acumen cytometry, 40 h; Potency, µM (titrated, usually from 46.1 µM), for inactives: top-dose activity change, negative = inhibition, most hits filed as inhibitors; 220,000 tested, 1.1% active; AID 1688; also: % is scaled to controls: 0 for no effect and ±100 for the full control effect; nearly all actives have a fitted effect of over 60% in size
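PC12 cells with ecdysone-inducible HTT exon1 Q103-GFP, induced by 100 nM tebufenozide, given compounds in a concentration series. GFP aggregates (1–25 um, 6 SD above background) counted in lysates by laser-scanning cytometry, 488 nm excitation.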
ALDH1A1 block – ALDH1A1 (human) enzyme inhibition. P00352. Purified ALDH1A1, NADH fluorescence, propionaldehyde substrate. Potency, µM (highest dose often 75.3 µM), inactives show top-dose activity, negative = inhibition, most hits filed as inhibitors. 220,000 tested, 7.3% active; active = well fitted inhibition curve with a large enough effect, not every such curve was filed as active; inconclusive = small, poorly fitted or top-dose-only effect, or another doubt; inactive = no such curve, though single readings can be large or run the other way;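 also: plate controls were no enzyme wells and a reference inhibitor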
Target sequence (P00352 whole entry, looked up): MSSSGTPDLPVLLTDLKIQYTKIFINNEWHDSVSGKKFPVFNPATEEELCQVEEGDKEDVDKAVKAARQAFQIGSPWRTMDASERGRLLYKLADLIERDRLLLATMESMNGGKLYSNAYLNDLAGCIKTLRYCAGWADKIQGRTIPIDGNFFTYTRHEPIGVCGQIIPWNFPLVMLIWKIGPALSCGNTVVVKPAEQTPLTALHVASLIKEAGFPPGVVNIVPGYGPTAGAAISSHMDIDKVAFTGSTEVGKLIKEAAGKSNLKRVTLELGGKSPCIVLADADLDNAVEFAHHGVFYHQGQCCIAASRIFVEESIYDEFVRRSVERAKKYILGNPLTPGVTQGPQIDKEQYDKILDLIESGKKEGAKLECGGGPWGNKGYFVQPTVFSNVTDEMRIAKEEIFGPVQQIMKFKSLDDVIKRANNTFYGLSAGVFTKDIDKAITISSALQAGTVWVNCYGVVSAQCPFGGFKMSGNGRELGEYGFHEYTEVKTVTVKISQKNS
Lamin A splicing – modulators of lamin A splicing | HeLa LMNA splicing GFP/RFP minigene ratio, 48 h | Potency, µM (titrated, usually from 46.1 µM), for the others: at the highest dose ratio change, negative = inhibition, most hits filed as inhibitors | 200,000 tested, 0.01% active | AID 1487; active = well fitted inhibition curve with a large enough effect in the signal ratio, with a control signal flat, not every such curve was filed as active; inconclusive = small, poorly fitted or top-dose-only effect, or effect the other way, or a change in a side signal; the % refers to the signal ratio; also: % is scaled to controls: 0 for no effect and ±100 for the full control effect
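Read-out is the ratio of GFP to DsRed2 object intensity, acquired by 488 nm laser-scanning cytometry on HeLa lamin A-EGFP minigene reporter cells. Compound incubation 48 hrs at 37 °C in Opti-MEM with 2% FBS; DMSO 0.5% final.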
HTT cytoprotect – cytoprotection in Huntington HTT-Q103 PC12 cell model. 230,000 tested, 0.14% active. PC12 HTT-Q103 induced, cytoprotection, ATP luminescence, 40 h. Potency, µM (top dose mostly 56.4 µM), without a hit: cytoprotection (ATP increase), actives largely listed as activators; also: % of control where 0% means no effect; nearly all actives have a fitted effect of over 45% in size
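PC12 cells with ecdysone-inducible HTT exon 1 Q103-GFP, induced with 100 nM tebufenozide and co-treated with library compounds in a dose series (1536-well, 1500 cells/well). Cytoprotection read as ATP content by ATPlite luminescence.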
An asterisk follows results filed as active; ? = inconclusive; nt = no result given; [ ] = dose if it differs, or a comment. Unless noted, calls follow the shape of the dose curve; as a rule, active = well fitted curve in the direction sought with a large enough effect; inconclusive = small, poorly fitted or top-dose-only effect, or another doubt; inactive = no such curve, though single readings can be large; an effect the other way counts as inactive or inconclusive. Potency is read from the fitted curve at half-maximal effect.

SMILES | HPGD inh | HTT aggregate | ALDH1A1 block | Lamin A splicing | HTT cytoprotect
Cc1cccc(Cc2cnc(N3C(=N)SC(C)C3=O)s2)c1 (configuration not stated) | nt | 22.4µM* | 6.7% | ? | -84.2%
COC(=O)C1=C(C(=O)c2ccccc2)C(c2ccccc2)n2nnnc2N1 (configuration not stated) | nt | -7.3%[9.22 µM] | 28.2µM* | -3.4%[46 µM] | 0.3%
COc1ccc(-c2nc(CSc3nc4ncccc4[nH]3)c(C)o2)cc1OC | nt | nt | nt | -28.7%[46 µM] | nt
COCCNC(=O)C(c1ccc(C)cc1)N(C(=O)C(=O)NC1CCCC1)c1ccc2c(c1)OCCO2 (configuration not stated) | nt | 9.4%[9.22 µM] | -2.4% | nt | -6.6%[10 µM]
CCN(C(=O)COc1ncnc2sccc12)c1ccccc1 | nt | -7.6% | -0.6% | nt | 1µM*
Cc1cccc(NC(=O)CCSc2ccccn2)c1 | 14.1µM* | -3.0% | ? | 18.5% | 6.1%[10 µM]
CSC1(SC2=NCCN2)SC2(NCCN2)S1 | -8.2% | nt | 0.0891µM* | nt | 29.4%[10 µM]
CC(=O)c1cc(F)c(N2CCN(C(=O)c3ccco3)CC2)cc1C | -8.7% | -18.5% | ? | 10.5% | -35.5%[10 µM]
Cc1cc(C)cc(N2C(=O)CS(=O)(=O)C23C(=O)N(Cc2ccc(F)cc2)c2ccc(C)cc23)c1 (configuration not stated) | nt | nt | nt | 11.7%[46 µM] | nt
Cn1ccnc1SCC(=O)Nc1ccc2c(c1)OCO2 | nt | -0.5% | 14.1µM* | -8.9%[46 µM] | -28.3%
C[C@H](N)c1nnc(SCc2ccc(Cl)cc2Cl)o1 | -7.3% | -2.3% | 8.6% | 2.4% | -10.6%
O=C(c1ccc(NC(=O)C2(c3ccccc3)CCCC2)cc1)N1CCOCC1 | nt | 8.7%[9.22 µM] | nt | nt | -4.9%[10 µM]
Cc1cc(C)nc(N/C(=N/S(=O)(=O)Cc2ccccc2)Nc2ccccc2)n1 | -13.1% | 13.1% | 12.6µM* | -6.3% | nt
O=C(NC1CC(=O)N(c2ccccc2)C1)c1cccs1 (configuration not stated) | nt | nt | nt | -2.3%[46 µM] | nt
CCOC(=O)c1c(NC(C)=O)sc2c1CCC(C=O)=C2Sc1ccccc1 | 35.5µM* | -30.3% | 5.01µM* | -15.0% | 34.7%
CC1=NN(c2ccc(C)c(C)c2)C(=O)/C1=C\C=C\c1ccc([N+](=O)[O-])o1 | nt | -3.8% | 8.91µM* | nt | ?
Cc1ccccc1NC(=S)NNc1ncc(C(F)(F)F)cc1Cl | -12.7% | ? | 10µM* | ? | 12.3%
CN(C)CCCN(C(=O)CCc1ccccc1)c1nc2c(F)cccc2s1 | -7.3% | 19.4% | -2.1% | ? | 2.0%[10 µM]
COc1ccc(C(=O)N2CCCC(c3ccccc3)=N2)cc1 | nt | -1.0% | ? | -0.4%[46 µM] | 6.2%[10 µM]
COc1ccc(NC(=O)CSc2nc3ccccc3n2CC(=O)Nc2cccc(C)c2C)cc1 | nt | nt | nt | 10.7%[46 µM] | nt
Cc1sc(NC(=O)c2cc(-c3ccccc3)nc3ccccc23)c(C(N)=O)c1C | -8.8% | -3.1% | 8.4% | ? | -1.7%[10 µM]
CS(=O)(=O)N(CC(=O)NCCSCc1ccccc1)c1ccccc1 | nt | 0.3%[9.22 µM] | 28.2µM* | nt | -3.0%[10 µM]
CN1C(=O)C2(NC(=O)c3ccccc3N2C)c2ccccc21 (configuration not stated) | nt | -12.6%[9.22 µM] | nt | nt | 9.2%[10 µM]
COc1ccc(S(=O)(=O)N(C(C)=O)c2ccc3oc(=O)sc3c2)cc1 | 20µM* | ? | ? | ? | 4.1%[10 µM]
COc1ccc(OC)c(-n2c(C)cc(C=O)c2C)c1 | nt | 12.0%[9.22 µM] | 5.62µM* | -2.7%[46 µM] | -6.4%
SMILES | HPGD inh | HTT aggregate | ALDH1A1 block | Lamin A splicing | HTT cytoprotect
Cc1ccc(Cl)cc1N1CCN(C(=O)c2cnn(C)c2C2CCN(C(=O)OC(C)(C)C)CC2)CC1 | nt | nt | nt | -10.3%[46 µM] | nt
CCCCC=O | -2.4% | nt | 5.0% | nt | 0.7%
Cc1ccc(SCC(=O)N(Cc2nc(-c3ccccc3)no2)C(C)C)cc1 | 4.8% | -8.1% | 25.1µM* | -20.7% | 4.3%[0.074 µM]
COC(=O)NC(C(=O)OC)(C(=O)OC)c1ccccc1 | -2.9% | nt | 4.3% | nt | -15.9%
Cc1ccc(NCc2nnc(SCC(=O)Nc3ncc(C)s3)n2CC2CCCO2)c(C)c1 (configuration not stated) | -12.2% | -8.9% | 4.47µM* | ? | -20.1%[10 µM]
Cc1ccc(C(=O)O[C@@H](C(=O)O)[C@@H](OC(=O)c2ccc(C)cc2)C(=O)O)cc1 (tested in a mixture with another compound) | nt | nt | nt | nt | -21.3%[1.9 µM]
O=C(NCCN1CCOCC1)NC1(C(F)(F)F)Oc2ccc(Cl)cc2O1 (configuration not stated) | -5.9% | ? | 4.8% | ? | -26.5%[10 µM]
O=C(COc1ccc(Cl)cc1Cl)OCC(=O)N1CCCc2ccccc21 | -6.6% | -3.1% | 4.3% | -14.6% | -9.3%[10 µM]
